Data as given in PubChem BioAssay AID1053125 (Broad Institute, 2014).
Entries with a potency or affinity are not part of this list. Calls of active or inactive are those of the source.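 How the source made its calls: active means viability loss whose fitted half-maximal concentration is at most twice the top valid tested dose; inconclusive means flat curve with 30 to 70% loss, or poor fit; inactive means the rest.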

Test: HepG2 cell cytotoxicity, dose response, cytotoxicity control, ATP luminescence, cherry-pick, set 6 (AID 1053125);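 further: negative values mean loss of viability signal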

| Compound | outcome |
| --- | --- |
| COc1c(Cl)cc(-c2noc(C)c2C(=O)NCc2ccc3c(c2)OCO3)cc1Cl | inactive |
| COc1ccccc1/C=N/Nc1nc(C)cc(=O)[nH]1 | inactive |
| CSCCC1(C(=O)O)NC(c2ccccc2O)C2C(=O)N(C(C)C)C(=O)C21 (stereo not given) | inactive |
| Cc1cc(OC(=O)c2ccccc2Cl)ccc1N1C(=O)CCC1=O | inactive |
| CCOc1ccc(C(=O)c2cc3ccc(O)cc3oc2=O)cc1 | inactive |
| CCc1cccc(C)c1NC(=S)NCc1ccc2c(c1)cc(C)n2C | inactive |
| COc1cc(C(=O)NCCCNc2nc3c(C)cc(C)cc3cc2C#N)cc(OC)c1OC | inactive |
| Cc1cc(=O)oc2cc(OC(=O)c3cncc(Br)c3)ccc12 | inactive |
| CCCCN1C=C(C(=O)OC)C(c2ccccc2Cl)C(C(=O)OC)=C1 | inactive |
| Cc1cc(-c2ccccc2)c2ccc(NC(=O)C(C)(C)C)nc2n1 | inactive |
| Cc1ccc(C(=O)OCC(=O)Nc2c(C)nn(-c3ccccc3)c2C)c(O)c1 | inactive |
| Cc1ccc2nc3c(cc(S(=O)(=O)c4ccccc4)c(=N)n3Cc3ccco3)c(=O)n2c1 | inactive |
| COc1ccc(CCN=C(N)NS(=O)(=O)c2ccc(F)cc2)cc1 | inactive |
| CCOCCCNC(=S)N1CCCN(c2nc3cc(C)c(C)cc3cc2C#N)CC1 | inactive |
| CCN(CC)CCN1C2=C(C(=O)CC(C)(C)C2)C(c2cccc(F)c2)C2=C1CC(C)(C)CC2=O | inactive |
| CCOC(=O)c1cc(-c2ccccc2)sc1NC(=O)CSc1nnc(N)s1 | inactive |
| O=C(CCCn1c(=O)c2sccc2n(Cc2cc(=O)n3ccccc3n2)c1=O)NCc1ccco1 | inactive |
| Cc1ccc(-n2c(C)cc(/C=N/NC(=O)Cn3c4ccccc4c(=O)c4ccccc43)c2C)cc1 | inactive |

| Compound | outcome |
| --- | --- |
| CCCN1CCN(C(=O)c2ccc(CS(=O)c3ccc(Br)cc3)o2)CC1 (stereo not given) | inactive |
| O=C(O)c1cccc(Nc2nc(-c3cc4ccccc4oc3=O)cs2)c1 | inactive |
| O=C(NNc1cc(N2CCCC2)nc(N2CCCC2)n1)c1ccc([N+](=O)[O-])cc1 | inactive |
| Cn1cc(C(c2ccccc2OCC(=O)O)c2cn(C)c3ccccc23)c2ccccc21 | inactive |
| CCOc1ccc(S(=O)(=O)Nc2ccc(C(=O)N(CC)CC(=O)NCc3cccs3)cc2)cc1 | inactive |
| COc1ccc(Br)c(Cn2c(C)c(C(=O)NCc3ccc4c(c3)OCCO4)sc2=O)c1 | inactive |
| Cc1cc2c(C)cc(=O)oc2c2c1NCCC2 | inactive |
| CN(C)/C=C/C(=O)c1c(F)cccc1F | inactive |
| Cc1cccn2c(=O)c3cc(C(=O)NCc4ccc(F)cc4)c(=N)n(CCCN4CCOCC4)c3nc12 | inactive |
| COc1ccc(Cn2nnnc2C(CC(C)C)N2CCC(C(N)=O)CC2)cc1 (stereo not given) | inactive |
| CC(=O)c1cc2c(ccc3ccccc32)oc1=O | inactive |
| CC(=O)c1cccc(-c2ccnc3c2CC(C(=O)NCc2ccc(F)c(F)c2)O3)c1 (stereo not given) | inactive |
| Cn1cnc(S(=O)(=O)Nc2ccc(OC(F)(F)F)cc2)c1 | inactive |
| N=c1oc2cc(O)ccc2cc1C(=O)Nc1nc2ccccc2s1 | inactive |
| Cc1noc(C)c1S(=O)(=O)N(CC(=O)N1CCCCCC1)c1ccc(C(C)C)cc1 | inactive |
| CC1CCCCC1NC(=O)CN1C(=O)c2cccc(N)c2C1=O (stereo not given) | inactive |
| O=c1c2ccccc2n(CC(O)CN2CCCCC2)c2ccccc12 (stereo not given) | inactive |
